Laboratory results as given in ChEMBL document CHEMBL1961873, “Compounds: GSK PKIS; Assays: Nanosyn kinase panel” (2012).

Legend:
[1] = target: Platelet-derived growth factor receptor beta (Homo sapiens) (UniProt P09619); conditions: at 1 µM;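 note: each value is a mean percent inhibition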
[2] = target: Tyrosine-protein kinase FRK (Homo sapiens) (UniProt P42685); conditions: at 0.1 µM
[3] = target: Tyrosine-protein kinase FRK (Homo sapiens) (UniProt P42685); conditions: at 1 µM
[4] = target: Protein-tyrosine kinase 2-beta (Homo sapiens) (UniProt Q14289); conditions: at 0.1 µM
Sequence of Protein-tyrosine kinase 2-beta (Homo sapiens) (Q14289 whole entry, looked up): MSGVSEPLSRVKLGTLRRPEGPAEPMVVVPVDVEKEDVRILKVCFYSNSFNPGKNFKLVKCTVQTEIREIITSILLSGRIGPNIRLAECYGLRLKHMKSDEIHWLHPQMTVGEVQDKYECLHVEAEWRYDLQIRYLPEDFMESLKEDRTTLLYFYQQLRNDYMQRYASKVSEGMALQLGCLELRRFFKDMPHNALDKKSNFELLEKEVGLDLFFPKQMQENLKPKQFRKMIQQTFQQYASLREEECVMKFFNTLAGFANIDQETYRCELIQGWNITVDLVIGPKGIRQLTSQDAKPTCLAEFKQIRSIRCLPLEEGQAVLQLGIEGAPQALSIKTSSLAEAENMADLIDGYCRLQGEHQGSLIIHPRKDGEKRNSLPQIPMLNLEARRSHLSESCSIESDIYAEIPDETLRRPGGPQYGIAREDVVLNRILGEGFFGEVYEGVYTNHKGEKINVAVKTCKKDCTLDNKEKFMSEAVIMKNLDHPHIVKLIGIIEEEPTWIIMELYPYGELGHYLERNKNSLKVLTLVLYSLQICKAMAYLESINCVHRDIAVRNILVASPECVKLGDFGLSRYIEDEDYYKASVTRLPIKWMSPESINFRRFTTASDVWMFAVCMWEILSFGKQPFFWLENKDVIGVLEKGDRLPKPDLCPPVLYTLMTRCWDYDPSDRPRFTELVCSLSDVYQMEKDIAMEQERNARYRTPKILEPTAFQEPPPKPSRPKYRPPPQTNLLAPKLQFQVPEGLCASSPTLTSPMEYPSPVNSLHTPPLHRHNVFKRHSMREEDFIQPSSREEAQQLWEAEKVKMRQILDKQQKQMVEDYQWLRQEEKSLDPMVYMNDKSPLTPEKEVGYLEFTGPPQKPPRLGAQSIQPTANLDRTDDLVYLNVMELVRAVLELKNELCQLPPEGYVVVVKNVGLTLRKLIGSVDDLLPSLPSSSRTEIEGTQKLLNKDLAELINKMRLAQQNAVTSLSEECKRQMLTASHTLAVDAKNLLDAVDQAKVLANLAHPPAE

[5] = target: Protein-tyrosine kinase 2-beta (Homo sapiens) (UniProt Q14289); conditions: at 1 µM
[6] = target: Proto-oncogene tyrosine-protein kinase receptor Ret (Homo sapiens) (UniProt P07949); conditions: at 0.1 µM
Sequence of Proto-oncogene tyrosine-protein kinase receptor Ret (Homo sapiens) (P07949 whole entry): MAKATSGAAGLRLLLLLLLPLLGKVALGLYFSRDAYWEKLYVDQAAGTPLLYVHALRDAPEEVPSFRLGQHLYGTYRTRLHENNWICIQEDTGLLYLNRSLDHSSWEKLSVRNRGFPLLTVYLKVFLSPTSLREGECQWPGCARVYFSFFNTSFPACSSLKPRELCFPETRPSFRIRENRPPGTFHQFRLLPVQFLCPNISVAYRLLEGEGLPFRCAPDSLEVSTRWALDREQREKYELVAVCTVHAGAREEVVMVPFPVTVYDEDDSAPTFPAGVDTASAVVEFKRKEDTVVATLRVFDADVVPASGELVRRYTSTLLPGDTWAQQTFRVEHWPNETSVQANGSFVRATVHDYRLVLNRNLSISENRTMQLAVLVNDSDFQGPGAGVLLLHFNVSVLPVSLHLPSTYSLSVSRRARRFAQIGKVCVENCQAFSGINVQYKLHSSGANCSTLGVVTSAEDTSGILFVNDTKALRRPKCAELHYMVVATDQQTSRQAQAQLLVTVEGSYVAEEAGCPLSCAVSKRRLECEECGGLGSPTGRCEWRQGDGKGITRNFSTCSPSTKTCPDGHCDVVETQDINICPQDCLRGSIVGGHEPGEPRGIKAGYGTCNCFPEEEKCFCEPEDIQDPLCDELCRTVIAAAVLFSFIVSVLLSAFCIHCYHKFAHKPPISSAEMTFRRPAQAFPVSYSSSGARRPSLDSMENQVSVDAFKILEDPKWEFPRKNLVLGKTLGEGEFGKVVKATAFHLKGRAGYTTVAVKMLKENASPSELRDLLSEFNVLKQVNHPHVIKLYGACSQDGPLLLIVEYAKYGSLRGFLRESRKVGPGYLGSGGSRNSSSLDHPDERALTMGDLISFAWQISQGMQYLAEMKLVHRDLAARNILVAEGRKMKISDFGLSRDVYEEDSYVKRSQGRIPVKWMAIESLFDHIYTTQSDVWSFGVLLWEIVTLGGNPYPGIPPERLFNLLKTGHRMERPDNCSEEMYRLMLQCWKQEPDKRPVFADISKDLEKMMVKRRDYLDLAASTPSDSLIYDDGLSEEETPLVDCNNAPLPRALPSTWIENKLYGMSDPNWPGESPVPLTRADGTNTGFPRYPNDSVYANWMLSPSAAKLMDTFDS

[7] = target: Proto-oncogene tyrosine-protein kinase receptor Ret (Homo sapiens) (UniProt P07949); conditions: at 1 µM
[8] = system: Proto-oncogene tyrosine-protein kinase receptor Ret (Homo sapiens), P07949 [V804L]; conditions: at 0.1 µM
Sequence of Proto-oncogene tyrosine-protein kinase receptor Ret (Homo sapiens), P07949 [V804L] (P07949 whole entry V804L): as the sequence (P07949 whole entry) above, with V804L counted along it

[9] = system: Proto-oncogene tyrosine-protein kinase receptor Ret (Homo sapiens), P07949 [V804L]; conditions: at 1 µM
[10] = system: Proto-oncogene tyrosine-protein kinase receptor Ret (Homo sapiens), P07949 [Y791F]; conditions: at 0.1 µM
Sequence of Proto-oncogene tyrosine-protein kinase receptor Ret (Homo sapiens), P07949 [Y791F] (P07949 whole entry Y791F): as the sequence (P07949 whole entry) above, with Y791F counted along it

[11] = system: Proto-oncogene tyrosine-protein kinase receptor Ret (Homo sapiens), P07949 [Y791F]; conditions: at 1 µM
[12] = target: Macrophage-stimulating protein receptor (Homo sapiens) (UniProt Q04912); conditions: at 0.1 µM
[13] = target: Macrophage-stimulating protein receptor (Homo sapiens) (UniProt Q04912); conditions: at 1 µM
[14] = target: Proto-oncogene tyrosine-protein kinase ROS (Homo sapiens) (UniProt P08922); conditions: at 0.1 µM
Sequence of Proto-oncogene tyrosine-protein kinase ROS (Homo sapiens) (P08922 whole entry): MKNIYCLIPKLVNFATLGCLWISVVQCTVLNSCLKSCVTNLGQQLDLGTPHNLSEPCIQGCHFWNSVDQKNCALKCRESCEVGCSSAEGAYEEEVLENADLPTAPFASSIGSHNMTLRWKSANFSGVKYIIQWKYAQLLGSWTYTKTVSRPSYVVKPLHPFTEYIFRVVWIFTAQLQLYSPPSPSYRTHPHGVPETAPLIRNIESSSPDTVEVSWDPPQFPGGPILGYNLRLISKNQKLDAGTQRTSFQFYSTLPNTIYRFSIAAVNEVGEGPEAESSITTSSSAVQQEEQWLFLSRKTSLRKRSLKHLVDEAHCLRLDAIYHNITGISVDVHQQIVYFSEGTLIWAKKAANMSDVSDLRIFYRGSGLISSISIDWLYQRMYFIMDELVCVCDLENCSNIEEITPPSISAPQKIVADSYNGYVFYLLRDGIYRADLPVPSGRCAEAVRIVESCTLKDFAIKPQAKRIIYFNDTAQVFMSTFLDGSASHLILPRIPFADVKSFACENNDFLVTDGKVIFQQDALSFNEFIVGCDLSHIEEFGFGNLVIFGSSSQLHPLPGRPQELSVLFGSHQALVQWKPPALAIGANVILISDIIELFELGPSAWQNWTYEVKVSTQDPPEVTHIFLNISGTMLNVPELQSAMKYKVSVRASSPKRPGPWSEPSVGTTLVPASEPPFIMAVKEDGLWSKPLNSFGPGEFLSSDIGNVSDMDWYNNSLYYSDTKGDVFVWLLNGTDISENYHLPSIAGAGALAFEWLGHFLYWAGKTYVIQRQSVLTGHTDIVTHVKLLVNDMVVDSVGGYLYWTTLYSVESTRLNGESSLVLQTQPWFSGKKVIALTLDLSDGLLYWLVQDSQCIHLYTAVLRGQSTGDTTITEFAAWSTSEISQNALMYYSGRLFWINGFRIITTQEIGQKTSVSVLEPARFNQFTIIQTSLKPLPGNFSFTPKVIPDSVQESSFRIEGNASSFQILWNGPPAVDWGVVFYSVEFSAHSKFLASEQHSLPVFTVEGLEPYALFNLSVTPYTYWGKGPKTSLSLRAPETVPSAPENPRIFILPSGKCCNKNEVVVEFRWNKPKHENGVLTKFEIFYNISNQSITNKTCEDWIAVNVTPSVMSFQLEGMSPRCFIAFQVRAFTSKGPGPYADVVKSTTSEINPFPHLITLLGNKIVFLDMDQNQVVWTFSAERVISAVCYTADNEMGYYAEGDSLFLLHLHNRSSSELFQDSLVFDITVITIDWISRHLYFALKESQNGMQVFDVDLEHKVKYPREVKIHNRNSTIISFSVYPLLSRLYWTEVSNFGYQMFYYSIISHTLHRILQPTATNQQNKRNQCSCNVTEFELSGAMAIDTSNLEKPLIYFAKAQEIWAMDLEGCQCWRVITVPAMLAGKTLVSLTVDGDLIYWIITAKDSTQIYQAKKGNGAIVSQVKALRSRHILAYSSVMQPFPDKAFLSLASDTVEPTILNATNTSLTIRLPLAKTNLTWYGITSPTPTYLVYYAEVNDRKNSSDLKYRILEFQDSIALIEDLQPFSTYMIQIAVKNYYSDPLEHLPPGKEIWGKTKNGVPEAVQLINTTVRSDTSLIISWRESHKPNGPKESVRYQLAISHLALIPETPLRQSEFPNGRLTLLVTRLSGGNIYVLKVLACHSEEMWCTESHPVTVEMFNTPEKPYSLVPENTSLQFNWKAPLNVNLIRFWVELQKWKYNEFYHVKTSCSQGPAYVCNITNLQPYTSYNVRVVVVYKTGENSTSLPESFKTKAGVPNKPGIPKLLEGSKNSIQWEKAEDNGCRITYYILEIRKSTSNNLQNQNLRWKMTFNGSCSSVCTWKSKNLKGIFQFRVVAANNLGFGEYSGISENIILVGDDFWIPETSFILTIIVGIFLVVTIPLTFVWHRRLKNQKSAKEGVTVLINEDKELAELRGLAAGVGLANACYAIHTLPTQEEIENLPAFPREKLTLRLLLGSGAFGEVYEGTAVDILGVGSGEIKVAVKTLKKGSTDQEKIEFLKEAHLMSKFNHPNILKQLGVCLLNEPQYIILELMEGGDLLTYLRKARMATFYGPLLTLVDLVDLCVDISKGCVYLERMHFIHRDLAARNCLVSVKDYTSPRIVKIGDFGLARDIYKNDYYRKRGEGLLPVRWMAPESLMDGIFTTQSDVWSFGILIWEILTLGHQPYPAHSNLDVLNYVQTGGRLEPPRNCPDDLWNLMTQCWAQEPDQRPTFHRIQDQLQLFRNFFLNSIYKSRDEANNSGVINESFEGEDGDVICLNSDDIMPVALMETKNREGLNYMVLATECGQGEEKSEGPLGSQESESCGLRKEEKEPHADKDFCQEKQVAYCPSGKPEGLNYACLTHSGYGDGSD

[15] = target: Proto-oncogene tyrosine-protein kinase ROS (Homo sapiens) (UniProt P08922); conditions: at 1 µM
[16] = target: Proto-oncogene tyrosine-protein kinase Src (Homo sapiens) (UniProt P12931); conditions: at 0.1 µM
[17] = target: Proto-oncogene tyrosine-protein kinase Src (Homo sapiens) (UniProt P12931); conditions: at 1 µM
[18] = target: Tyrosine-protein kinase Srms (Homo sapiens) (UniProt Q9H3Y6); conditions: at 0.1 µM
Sequence of Tyrosine-protein kinase Srms (Homo sapiens) (Q9H3Y6 whole entry): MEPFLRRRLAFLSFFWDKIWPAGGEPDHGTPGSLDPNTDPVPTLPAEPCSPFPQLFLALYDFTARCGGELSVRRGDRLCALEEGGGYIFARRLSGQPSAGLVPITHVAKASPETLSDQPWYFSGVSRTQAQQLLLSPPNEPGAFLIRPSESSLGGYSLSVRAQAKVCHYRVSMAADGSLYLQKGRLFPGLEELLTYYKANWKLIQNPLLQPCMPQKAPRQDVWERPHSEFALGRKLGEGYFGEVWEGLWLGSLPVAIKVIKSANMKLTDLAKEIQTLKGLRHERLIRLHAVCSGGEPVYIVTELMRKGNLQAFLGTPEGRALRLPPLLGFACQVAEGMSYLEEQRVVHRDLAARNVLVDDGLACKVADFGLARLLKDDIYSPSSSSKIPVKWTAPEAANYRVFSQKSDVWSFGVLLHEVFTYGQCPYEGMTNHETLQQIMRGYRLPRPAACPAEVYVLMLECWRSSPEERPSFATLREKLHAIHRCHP

[19] = target: Tyrosine-protein kinase Srms (Homo sapiens) (UniProt Q9H3Y6); conditions: at 1 µM
[20] = target: Tyrosine-protein kinase SYK (Homo sapiens) (UniProt P43405); conditions: at 0.1 µM;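 note: reported percentages are mean inhibition values for SYK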

Row | SMILES | inhibition [1] [%] | inhibition [2] [%] | inhibition [3] [%] | inhibition [4] [%] | inhibition [5] [%] | inhibition [6] [%] | inhibition [7] [%] | inhibition [8] [%] | inhibition [9] [%] | inhibition [10] [%] | inhibition [11] [%] | inhibition [12] [%] | inhibition [13] [%] | inhibition [14] [%] | inhibition [15] [%] | inhibition [16] [%] | inhibition [17] [%] | inhibition [18] [%] | inhibition [19] [%] | inhibition [20] [%]
1 | O=C1NC(=O)C(c2ccccc2Cl)=C1Nc1cccc(O)c1 | 3.43 | 0.88 | 0.39 | 5.7 | 8.51 | 1.55 | 7.91 | 3.61 | 2.98 | 2.99 | 6.27 | 1.7 | 4.87 | 3.13 | 6.28 | 3.41 | 7.83 | -0.89 | -2.12 | 0.85
2 | CS(=O)(=O)CCNCc1ccc(-c2ccc3ncnc(Nc4ccc(OCc5ccccc5)c(Cl)c4)c3c2)o1 | 5.7 | 0.96 | 2.22 | 5.42 | 5.81 | 4.78 | 9.58 | 9.04 | 12.4 | 10.2 | 12.1 | 3.3 | 5.38 | 3.99 | 4.36 | 0.6 | 3.9 | -0.03 | -0.79 | 1.87
3 | CCn1c(-c2nonc2N)nc2cncc(C(=O)N3CC[C@H](N)C3)c21 | 10.7 | 3.16 | 2.04 | 10.8 | 7.69 | 5.56 | 4.11 | 3.46 | 4.03 | 4.17 | 13.9 | 2.92 | 6.19 | 7.46 | 6.07 | -1.35 | 7.23 | 0.37 | -0.65 | -5.72
4 | COc1cc2c(cc1Nc1nc(N3CCc4ccccc43)c3cc[nH]c3n1)N(C(=O)CN(C)C)CC2 | 3.27 | 0.34 | 0.69 | 59.7 | 90 | 3.49 | 9.16 | 0.54 | 4.92 | 1.4 | 8.94 | -4.18 | 4.66 | 70.2 | 79.2 | 1.56 | 8.12 | 0.05 | -1.29 | 0.91
5 | NS(=O)(=O)c1ccc(N/N=C2\C(=O)Nc3ccc(C(=O)NCCc4c[nH]cn4)cc32)cc1 | 82.7 | 0.73 | 3.44 | 12.8 | 24.2 | 15.3 | 57.8 | 42.6 | 83.5 | 22.8 | 63.7 | 0.68 | 6 | 10.9 | 18.1 | -1.33 | 33 | -0.78 | 1.4 | -4.27
6 | O=C1Nc2ccc(C(=O)c3ccco3)cc2C1=Cc1cc(Cl)c(O)c(Cl)c1 | 18.5 | 1.7 | 7.16 | 15 | 34.6 | 19.6 | 58.1 | 38.4 | 74.7 | 16 | 54.8 | 14.5 | 18.8 | 6.01 | 11.2 | 3.8 | 15.5 | 21.3 | 59.7 | -6.13
7 | COc1ccccc1Nc1ncc(-c2ccccc2)o1 | 47.7 | 3.68 | 5.01 | 0.49 | 11.1 | 5.4 | 6.88 | 3.68 | 5.75 | 9.37 |  | 6.08 | 1.59 | 5.04 | 11.2 | 8.59 | 11.2 | -1.24 | 2.11 | -1.37
8 | CC(C)=Cc1cccc2c1/C(=N/Nc1ccc(S(N)(=O)=O)cc1)C(=O)N2 | 62.6 | 1.44 | 5.49 | 3.24 | 27.5 | 14.8 | 60.7 | 16.4 | 67.4 | 6.44 | 50.3 | 2.03 | 4.1 | -0.28 | 20 | 10.8 | 46.4 | 3.21 | 4.02 | 2.78
9 | CCN1CCC(CC(=O)Nc2n[nH]c3nc(-c4cccs4)c(Br)cc23)CC1 | 14.4 | -1.17 | -0.21 | -9.91 |  | 1.65 | 3.8 | 0.08 | -2.04 | -1.87 | -0.99 | 0.5 | 6.29 | -0.25 | -0.04 | 15.4 | -4.33 | -1.72 | -0.34 | -1.06
10 | Cc1cccc(-c2n[nH]cc2-c2ccc3ncccc3n2)n1 | 26.5 | 1.55 | -0.81 | -4.16 | 0.67 | 1.65 | 15.1 | -1.82 | 2.72 | 3.64 | 18.7 | 3.7 | 1.79 | 1.26 | 4.08 | 2.63 | 3.67 | 0.03 | 3.34 | 1.27
11 | CN(C)c1cc2c(Nc3ccc4nc(Cc5ccccc5)[nH]c4c3)ncnc2cn1 | 12.1 | -0.33 | 3.88 | 15.7 | 11.8 | 7.21 | 13.2 | 3.89 | 7.59 | 6.91 | 27.9 | 7.08 | 3.46 | 6.18 | 11.8 | -0.18 | 20.1 | 1.22 | 8.06 | -5.04
12 | NC(=O)c1cccc(Nc2nccc(Nc3cccc4[nH]ncc34)n2)c1 | 84 | 61.6 | 93.9 | 9.7 | 65.5 | 37.8 | 82.1 | 5.88 | 39.4 | 46 | 79.7 | 1.43 | 4.78 | 21.8 | 66 | 86.3 | 94.9 | 8.24 | 41.9 | -5.51
13 | O=C1NC(=O)C(c2cccc(Cl)c2)=C1Nc1ccc(O)c(Cl)c1 | 11.5 | -0.47 | 1.74 | 1 | 9.11 | 3.31 | 7.66 | -0.49 | 0.64 | 2.27 | 2.96 | -9.4 | 6 | 1.16 | 7.24 | 3.33 | 5.62 | -0.46 | -1.95 | 1.76
14 | Cc1nn(C)c2cc(N(C)c3ccnc(Nc4cccc(S(N)(=O)=O)c4)n3)ccc12 | 61.6 | 3.71 | 11.6 | 9.35 | 17.8 | 11.9 | 39 | 5.4 | 34.2 | 12.6 | 46.8 | 5.47 | 22.4 | 63.2 | 80.2 | 11.1 | 49.5 | 0.83 | 9.11 | -6.41
